Test results: the supplement of paper PMC6279402
Structures can show the parent of a compound that is named as a salt. ± gives the standard deviation of the averaged measurements.

Tested on: A549
Assay: relative viability (normalised to negative control = 1, bortezomib = 0) (fraction); higher = less cytotoxic
Conditions: inflammatory serum-free RHB-A with cytokines + LPS, 5 d + 24 h CellTiter-Blue
Procedure: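 A549 KRAS-mutant NSCLC cells, pre-treated 5 µM GSK126 or vehicle (DMSO), were seeded at 250 cells/well in 384-well plates in serum-free RHB-A medium with inflammatory cytokines/LPS and treated with Selleck kinase inhibitor and NCI oncology compounds at 30 or 300 nM in triplicate, refreshed at 48 h. Viability was read by CellTiter-Blue after 5 d plus 24 h and normalised per plate with cellHTS2 (mean of bortezomib positive control = 0, mean of negative control = 1).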

[1] = compound 30 nM, GSK126 pretreatment: 5 uM GSK126
[2] = compound 30 nM, GSK126 pretreatment: none (vehicle)
[3] = compound 300 nM, GSK126 pretreatment: 5 uM GSK126
[4] = compound 300 nM, GSK126 pretreatment: none (vehicle)

| Compound | relative viability [1] | relative viability [2] | relative viability [3] | relative viability [4] |
| --- | --- | --- | --- | --- |
| COc1cc([C@@H]2c3cc4c(cc3[C@@H](O[C@@H]3O[C@@H]5CO[C@@H](c6cccs6)O[C@H]5[C@H](O)[C@H]3O)[C@H]3COC(=O)[C@H]23)OCO4)cc(OC)c1O [Teniposide] | 0.861 ± 0.062 | 0.777 ± 0.076 | 0.685 ± 0.037 | 0.544 ± 0.072 |
| COC(=O)c1ccc2c(C(=Nc3ccc(N(C)C(=O)CN4CCN(C)CC4)cc3)c3ccccc3)c(O)[nH]c2c1 [BIBF1120(Vargatef)] | 0.825 ± 0.044 | 0.812 ± 0.16 | 0.844 ± 0.13 | 1.01 ± 0.18 |
| O=C1CCC(N2C(=O)c3ccccc3C2=O)C(=O)N1 (stereo not given) | 0.862 ± 0.17 | 0.862 ± 0.13 | 0.865 ± 0.06 | 0.87 ± 0.034 |
| NC(=O)c1ccc(N(C(N)=O)c2c(F)cccc2F)nc1-c1ccc(F)cc1F | 0.914 ± 0.11 | 0.873 ± 0.059 | 1.09 ± 0.055 | 0.995 ± 0.11 |
| O=C(Nc1cccc(Cl)c1)Nc1ncc(CCNc2ncnc3ccsc23)s1 [SNS-314 Mesylate] | 0.763 ± 0.13 | 0.639 ± 0.054 | 0.689 ± 0.16 | 0.505 ± 0.1 |
| CN1CC[C@H](c2c(O)cc(O)c3c(=O)cc(-c4ccccc4Cl)oc23)[C@H](O)C1 [Flavopiridol hydrochloride] | 0.774 ± 0.011 | 0.785 ± 0.025 | 0.00358 ± 0.0037 | 0.00865 ± 0.0022 |
| COc1cc2ncnc(Nc3ccc(F)c(Cl)c3)c2cc1OCCCN1CCOCC1 [Gefitinib(Iressa); Gefitinib] | 0.922 ± 0.11 | 0.873 ± 0.084 | 0.488 ± 0.11 | 0.472 ± 0.045 |
| CC(C)(C)c1cnc(CSc2cnc(NC(=O)C3CCNCC3)s2)o1 | 0.859 ± 0.1 | 0.811 ± 0.056 | -0.00432 ± 0.0019 | -0.0017 ± 0.0016 |
| O=c1ncn2nc(Sc3ccc(F)cc3F)ccc2c1-c1c(Cl)cccc1Cl | 0.831 ± 0.12 | 0.867 ± 0.11 | 1.12 ± 0.12 | 1.03 ± 0.16 |
| Cc1cc(Nc2cc(N3CCN(C)CC3)nc(/C=C/c3ccccc3)n2)n[nH]1 | 0.897 ± 0.13 | 0.929 ± 0.11 | 0.827 ± 0.17 | 0.769 ± 0.04 |
